From PubChem BioAssay
For part of these data: Measured potencies and affinities stand elsewhere. Active and inactive are the calls of the source.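 Rule for the calls, unless noted: active = membrane potential signal rise above negative control mean plus 3 SD in both duplicates, also active in the earlier TRPC4 screen; inactive = the rest.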

Key:
[1] = test system: TRPC4 beta (transient receptor potential cation channel C4), mouse; assay: activators of mouse TRPC4 channel, confirmation, cell-based, Fluo4 calcium, HEK293 TRPC4beta/mu-opioid, duplicates, 10 µM (AID 2426;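 active = fluorescence ratio normalized to control raised more than 50% in primary screen plus both repeat runs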;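 for activation: percent rise of integrated ratio over buffer wells lacking compound which define 0%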); conditions: Fluo4 calcium fluorescence, at 10 µM; active compounds read high
[2] = test system: transient receptor potential cation channel C4 beta (TRPC4), mouse; assay: activators of mouse TRPC4 channel, confirmation, cell-based, second round, Fluo4, HEK293 TRPC4beta/mu-opioid, 1 µM (AID 2461;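 active = primary screen active and over 50% activation in each of two duplicate runs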;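 for activation: 0% = wells without test compound as baseline of integrated fluorescence ratio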); conditions: Fluo4 calcium fluorescence, at 1 µM; active compounds read high
[3] = test system: TRPC4 (transient receptor potential cation channel C4 beta), mouse; assay: positive allosteric modulators of mouse TRPC4, confirmation, cell-based, second round, Fluo-4, HEK293 TRPC4beta/mu-opioid, 1 µM (AID 2554;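 active = primary screen hit whose fluorescence ratio, in both repeats, exceeds the weak agonist control mean by 3 SD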); conditions: DAMGO EC20, Fluo-4 calcium flux, at 1 µM; active compounds read high
[4] = test system: TRPC4 beta (transient receptor potential cation channel C4), mouse; assay: positive allosteric modulators of mouse TRPC4, confirmation, cell-based, Fluo-4, HEK293 TRPC4beta/mu-opioid (AID 2555;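 active = primary screen hit whose calcium fluorescence ratio, in both repeats, exceeds the weak agonist control mean by 3 SD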); conditions: DAMGO EC20, Fluo-4 calcium flux, at 10 µM; active compounds read high
[5] = target: Short transient receptor potential channel 4 (Mus musculus) (UniProt Q9QUQ5); assay: inhibitors of mouse TRPC4 channel, confirmation, cell-based, Fluo4, HEK293 TRPC4beta/mu-opioid (AID 2636;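 active = calcium signal cut by more than 3 SD below the full-agonist control yet still positive, in both repeats and the earlier primary screen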); conditions: DAMGO, Fluo4 calcium flux, at 10 µM; active compounds read high
Short transient receptor potential channel 4 (Mus musculus), sequence (Q9QUQ5 whole entry, looked up): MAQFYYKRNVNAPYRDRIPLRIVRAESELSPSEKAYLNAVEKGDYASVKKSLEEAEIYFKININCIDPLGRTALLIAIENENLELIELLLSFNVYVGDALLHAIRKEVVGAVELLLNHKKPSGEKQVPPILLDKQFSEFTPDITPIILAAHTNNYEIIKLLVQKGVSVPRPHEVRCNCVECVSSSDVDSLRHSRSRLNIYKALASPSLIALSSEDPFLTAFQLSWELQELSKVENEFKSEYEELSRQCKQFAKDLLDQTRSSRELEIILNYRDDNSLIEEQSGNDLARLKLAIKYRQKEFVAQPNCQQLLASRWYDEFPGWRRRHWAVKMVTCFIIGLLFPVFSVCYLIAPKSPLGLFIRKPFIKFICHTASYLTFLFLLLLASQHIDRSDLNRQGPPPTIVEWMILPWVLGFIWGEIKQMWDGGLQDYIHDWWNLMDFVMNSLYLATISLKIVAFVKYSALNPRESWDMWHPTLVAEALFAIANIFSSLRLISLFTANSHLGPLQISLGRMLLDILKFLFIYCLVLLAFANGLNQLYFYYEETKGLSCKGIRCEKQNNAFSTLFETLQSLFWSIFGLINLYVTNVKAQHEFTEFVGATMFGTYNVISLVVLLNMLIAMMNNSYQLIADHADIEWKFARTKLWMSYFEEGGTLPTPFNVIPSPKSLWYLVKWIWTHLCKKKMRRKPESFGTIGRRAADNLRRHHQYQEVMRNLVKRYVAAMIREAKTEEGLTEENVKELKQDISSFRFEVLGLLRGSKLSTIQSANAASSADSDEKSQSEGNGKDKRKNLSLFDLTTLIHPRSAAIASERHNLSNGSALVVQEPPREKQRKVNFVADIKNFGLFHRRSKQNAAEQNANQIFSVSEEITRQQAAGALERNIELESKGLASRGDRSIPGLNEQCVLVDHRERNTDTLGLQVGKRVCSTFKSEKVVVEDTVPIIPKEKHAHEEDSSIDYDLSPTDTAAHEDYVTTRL

[6] = target: Short transient receptor potential channel 4 (Mus musculus) (UniProt Q9QUQ5); assay: inhibitors of mouse TRPC4 channel, confirmation, cell-based, second round, Fluo4, HEK293 TRPC4beta/mu-opioid, 1 µM (AID 2637;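 active = calcium signal ratio cut to more than 3 SD under the fully stimulated control mean yet still positive, in both repeats and the primary screen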); conditions: Fluo4 calcium flux, DAMGO, at 1 µM; active compounds read high
[7] = target: Short transient receptor potential channel 4 (Mus musculus) (UniProt Q9QUQ5); assay: TRPC4 positive allosteric modulators, dose response, cell-based, HEK293 TRPC4/mu-opioid, Fluo-4 calcium, EC20 DAMGO (AID 434941;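 active = earlier screen potentiator hit that boosts the TRPC4 ion channel at some dose, with a dose response; inactive = no potentiation, no dose response, or not a prior hit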;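 note: calcium entry triggered by an EC20 dose of DAMGO at the co-expressed mu-opioid receptor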)
[8] = target: Short transient receptor potential channel 4 (Mus musculus) (UniProt Q9QUQ5); assay: mouse TRPC4 channel inhibitors, dose response, cell-based, HEK293 TRPC4/mu-opioid, Fluo-4 calcium (AID 434942;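 active = primary screen inhibitor hit that blocks the TRPC4 channel at some tested dose, yielding a dose curve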)
[9] = target: Short transient receptor potential channel 6 (Mus musculus) (UniProt Q61143); assay: inhibition of mouse TRPC6 channel, confirmation, selectivity assay for TRPC4 inhibitor project, cell-based, HEK293, membrane potential dye, duplicate (AID 434948;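 active = active in primary screen and both duplicates, each dropping signal beyond three positive-control SD with fluorescence still positive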); conditions: HEK293 TRPC6, membrane potential dye fluorescence, at 10 µM, stimulated with maximal-effect acetylcholine; active compounds read high
Short transient receptor potential channel 6 (Mus musculus), sequence (Q61143 whole entry, looked up): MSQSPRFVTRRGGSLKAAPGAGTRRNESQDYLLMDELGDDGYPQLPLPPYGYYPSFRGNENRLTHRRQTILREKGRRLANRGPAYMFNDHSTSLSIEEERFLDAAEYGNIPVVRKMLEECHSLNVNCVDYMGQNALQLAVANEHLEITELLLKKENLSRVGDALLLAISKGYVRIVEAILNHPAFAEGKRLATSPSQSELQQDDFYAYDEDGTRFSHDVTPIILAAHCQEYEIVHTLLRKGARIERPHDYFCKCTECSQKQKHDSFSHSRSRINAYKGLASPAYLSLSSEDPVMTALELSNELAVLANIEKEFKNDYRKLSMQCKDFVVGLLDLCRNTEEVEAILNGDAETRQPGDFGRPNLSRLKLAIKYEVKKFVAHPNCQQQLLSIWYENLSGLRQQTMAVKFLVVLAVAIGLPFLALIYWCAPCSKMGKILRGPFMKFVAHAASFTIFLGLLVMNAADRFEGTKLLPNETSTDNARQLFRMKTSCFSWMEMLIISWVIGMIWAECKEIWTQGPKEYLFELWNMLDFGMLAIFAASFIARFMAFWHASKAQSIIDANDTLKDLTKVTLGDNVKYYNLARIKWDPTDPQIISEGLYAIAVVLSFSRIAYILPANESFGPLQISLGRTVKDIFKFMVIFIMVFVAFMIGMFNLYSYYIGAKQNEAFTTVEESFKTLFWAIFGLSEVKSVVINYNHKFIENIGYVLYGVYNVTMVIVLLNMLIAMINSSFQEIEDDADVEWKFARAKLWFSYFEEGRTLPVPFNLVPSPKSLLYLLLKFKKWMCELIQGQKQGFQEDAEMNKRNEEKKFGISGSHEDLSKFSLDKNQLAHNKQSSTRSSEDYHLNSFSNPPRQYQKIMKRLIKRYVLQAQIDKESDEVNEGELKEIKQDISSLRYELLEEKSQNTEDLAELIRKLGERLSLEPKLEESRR

[10] = target: Short transient receptor potential channel 6 (Mus musculus) (UniProt Q61143); assay: activation of mouse TRPC6 channel, confirmation, selectivity assay for TRPC4 activator project, cell-based, HEK293, membrane potential dye, duplicate (AID 434950); conditions: HEK293 TRPC6, membrane potential fluorescence, at 10 µM; active compounds read high;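 for activation: 0% = buffer only wells and 100% = acetylcholine maximal-effect wells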
[11] = target: Short transient receptor potential channel 6 (Mus musculus) (UniProt Q61143); assay: TRPC6 potentiation by TRPC4 potentiator hits, confirmation, selectivity assay for TRPC4 potentiator project, HEK293 cells, membrane potential dye, duplicate (AID 434952;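 active = compound raising the membrane signal above positive-control mean plus 3 SD in both repeats, and a primary screen hit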); conditions: HEK293 TRPC6, membrane potential dye fluorescence, at 10 µM, maximal acetylcholine added after compound; active compounds read high
[12] = target: Short transient receptor potential channel 4 (Mus musculus) (UniProt Q9QUQ5); assay: calcium flux activators in TRPC4/5HT1a cells, counter-screen for TRPC4 activator project, cell-based, second counter screen, HEK293 TRPC4/5HT1a, Fluo-4 (AID 434977;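 active = calcium signal rise above buffer-control mean plus 5 SD in both duplicates, and also a hit in the primary screen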;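 for activation: plate controls were assay buffer for no effect and maximal serotonin response for full effect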); conditions: Fluo-4 calcium flux, at 10 µM; active compounds read high
[13] = calcium flux inhibitors in TRPC4/5HT1a cells, confirmation, counter-screen for TRPC4 inhibitor project, cell-based, second counter screen, HEK293 TRPC4/5HT1a, Fluo-4 (AID 434978;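 active = primary screen active whose calcium signal fell more than 3 SD beyond the full-serotonin control mean in both duplicate plates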;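 note: serotonin given first at submaximal then at maximal dose after compound preincubation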); conditions: Fluo-4 calcium flux, at 10 µM, serotonin added to trigger calcium flux; active compounds read high
[14] = test system: TRPC4 (mouse), co-expressed with 5HT1a in HEK293; assay: calcium flux potentiators in TRPC4/5HT1a cells, confirmation, counter-screen for TRPC4 potentiator project, cell-based, second counter screen, HEK293 TRPC4/5HT1a, Fluo-4 (AID 434979;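 active = signal rise over 3 SD above mean of control wells given weak agonist, in both repeats and first screen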); conditions: Fluo-4 calcium flux, at 10 µM, serotonin added at its EC20 dose; active compounds read high
[15] = calcium flux activation in mu-opioid HEK293 cells, confirmation, counter-screen for TRPC4 activator project, cell-based, HEK293 mu-opioid receptor line (AID 449723;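 active = hit in primary screen, with calcium signal over 5 SD above buffer well mean in both duplicates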;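 note: counter screen cells carry the mu-opioid receptor alone and lack TRPC4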); conditions: Fluo-4 calcium fluorescence, at 10 µM; active compounds read high
[16] = calcium flux enhancement in mu-opioid HEK293 cells, confirmation, counter-screen for TRPC4 allosteric potentiator project, cell-based, HEK293 mu-opioid receptor line (AID 449724;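 active = calcium signal rise more than 3 SD above the low-dose agonist control mean, in both duplicate plates and the primary screen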); conditions: Fluo-4 calcium flux, at 10 µM, compound added before EC20 DAMGO stimulus; active compounds read high

Cc1ccn(CC(=O)NC2CCCN(Cc3ccc(CC(C)C)cc3)C2)n1 (stereo not given)
inactive: outcome [2] | outcome [3] | outcome [4] | outcome [5] | outcome [6] | outcome [7] | outcome [8] | outcome [9] | outcome [11] | outcome [13] | outcome [14] | outcome [15] | outcome [16]
active: activation [1] 170% | activation [10] 61% | activation [12] 50.5%

CN1CCN(c2ccc(NC(=O)COc3cccc4ccccc34)cc2)CC1
inactive: outcome [2] | outcome [3] | outcome [4] | outcome [5] | outcome [6] | outcome [7] | outcome [8] | outcome [9] | outcome [10] | outcome [11] | outcome [12] | outcome [13] | outcome [14] | outcome [15] | outcome [16]
active: activation [1] 135%

Cc1csc2c(N3CCN(C(=S)Nc4ccc(C(F)(F)F)cc4)CC3)ncnc12
active: activation [1] 102% | activation [2] 55% | activation [12] 48.2%
inactive: outcome [3] | outcome [4] | outcome [5] | outcome [6] | outcome [7] | outcome [8] | outcome [9] | outcome [10] | outcome [11] | outcome [13] | outcome [14] | outcome [15] | outcome [16]

Cc1cc(CSC(=N)N)c(CSC(=N)N)cc1C
active: activation [1] 178% | activation [2] 67% | activation [12] 46%
inactive: outcome [3] | outcome [4] | outcome [5] | outcome [6] | outcome [7] | outcome [8] | outcome [9] | outcome [10] | outcome [11] | outcome [13] | outcome [14] | outcome [15] | outcome [16]

COc1ccc(C(CNC(=O)c2ccccc2SC)N(C)C)cc1 (stereo not given)
inactive: outcome [2] | outcome [3] | outcome [4] | outcome [5] | outcome [6] | outcome [7] | outcome [8] | outcome [9] | outcome [11] | outcome [12] | outcome [13] | outcome [14] | outcome [15] | outcome [16]
active: activation [1] 99% | activation [10] 56%

CCN1CCN(c2ccc(S(=O)(=O)N3CCCCC3)cc2NC(=O)CC(C)c2ccccc2)CC1 (stereo not given)
active: activation [1] 140%
inactive: outcome [2] | outcome [3] | outcome [4] | outcome [5] | outcome [6] | outcome [7] | outcome [8] | outcome [9] | outcome [10] | outcome [11] | outcome [12] | outcome [13] | outcome [14] | outcome [15] | outcome [16]

O=c1c(Cc2ccc(F)cc2)c(O)ccn1CCc1cnc[nH]1
active: activation [1] 112% | activation [12] 29%
inactive: outcome [2] | outcome [3] | outcome [4] | outcome [5] | outcome [6] | outcome [7] | outcome [8] | outcome [9] | outcome [10] | outcome [11] | outcome [13] | outcome [14] | outcome [15] | outcome [16]

CSc1ccc(C(=O)NCC(c2ccco2)N(C)C)cc1[N+](=O)[O-] (stereo not given)
active: activation [1] 341% | activation [2] 228% | activation [12] 45.6%
inactive: outcome [3] | outcome [4] | outcome [5] | outcome [6] | outcome [7] | outcome [8] | outcome [9] | outcome [10] | outcome [11] | outcome [13] | outcome [14] | outcome [15] | outcome [16]

COC(=O)c1cc(N2CCNCC2)nc2ccccc12
inactive: outcome [1] | outcome [2] | outcome [3] | outcome [5] | outcome [6] | outcome [7] | outcome [8] | outcome [9] | outcome [10] | outcome [11] | outcome [13] | outcome [15] | outcome [16]
active: potentiation [4] 47% | activation [12] 18.6% | potentiation [14] 13.8%

Cc1ccc(NC(=S)NC2CC3CCC(C2)N3Cc2ccco2)c(C)c1 (stereo not given)
active: activation [1] 116% | activation [12] 25.9%
inactive: outcome [2] | outcome [3] | outcome [4] | outcome [5] | outcome [6] | outcome [7] | outcome [8] | outcome [9] | outcome [10] | outcome [11] | outcome [13] | outcome [14] | outcome [15] | outcome [16]

CCOc1ccccc1N(CC(=O)N1CCOCC1)S(=O)(=O)c1ccc(SC)cc1
inactive: outcome [2] | outcome [3] | outcome [4] | outcome [5] | outcome [6] | outcome [7] | outcome [8] | outcome [9] | outcome [11] | outcome [13] | outcome [14] | outcome [16]
active: activation [1] 164% | activation [10] 89% | activation [12] 134% | activation [15] 111%

CN(C)C(CNc1ccc(C(F)(F)F)cn1)c1ccccc1 (stereo not given)
active: activation [1] 135% | activation [10] 32% | activation [12] 5.53%
inactive: outcome [2] | outcome [3] | outcome [4] | outcome [5] | outcome [6] | outcome [7] | outcome [8] | outcome [9] | outcome [11] | outcome [13] | outcome [14] | outcome [15] | outcome [16]

COc1ccc(C(CNc2ncnc3sc(C)c(C)c23)N(C)C)cc1 (stereo not given)
inactive: outcome [3] | outcome [4] | outcome [5] | outcome [6] | outcome [7] | outcome [8] | outcome [9] | outcome [10] | outcome [11] | outcome [12] | outcome [13] | outcome [14] | outcome [15] | outcome [16]
active: activation [1] 227% | activation [2] 113%

COc1ccc(C(=O)C2CCCN(Cc3ccc(Sc4nncn4C)o3)C2)cc1F (stereo not given)
inactive: outcome [3] | outcome [4] | outcome [5] | outcome [6] | outcome [7] | outcome [8] | outcome [9] | outcome [11] | outcome [13] | outcome [14] | outcome [15] | outcome [16]
active: activation [1] 164% | activation [2] 87% | activation [10] 36% | activation [12] 9.87%

CN(C)CCCN(C(=O)c1ccc(S(=O)(=O)N2CCc3ccccc3C2)cc1)c1nc2ccc(F)cc2s1
inactive: outcome [1] | outcome [2] | outcome [3] | outcome [4] | outcome [5] | outcome [6] | outcome [7] | outcome [8] | outcome [9] | outcome [10] | outcome [11] | outcome [12] | outcome [13] | outcome [14] | outcome [15] | outcome [16]
